# PubChem BioAssay (Tox21)
# Results filed as inconclusive are left out. The source made the active and inactive calls. The call rests on the fitted dose curve; in most records, active means well fitted activation curve with a large enough effect in the signal ratio in the repeat runs (not every such curve was filed as active); inconclusive means weak or mixed curves; inactive means flat fitted curve, though single readings scatter; the % refers to the signal ratio.
# Assay: qHTS assay to identify small molecule agonists of the hypoxia (HIF-1) signaling pathway (AID 1224846)
# Details: HRE-bla ME-180 cells, beta-lactamase ratio, 17 h; series mostly up to 76.8 µM; activation: at the top concentration
# From the text: U.S. Tox21 Program National Center for Advancing Translational Sciences [NCATS] NIH Chemical Genomics Center [NCGC] U.S. Environmental Protection Agency [EPA] National Institutes of Environmental Health Sciences [NIEHS] National Toxicology Program [NTP] U.S. Food and Drug Administration [FDA] Tox21 Assay Overview: Hypoxia-inducible factor-1 (HIF-1) is the major hypoxia-regulated transcription factor that controls cellular responses to low oxygen concentration. HIF-1 is composed of two subunits: hypoxia responsive HIF-1-alpha and constitutively expressed HIF-1-beta, which is also known as aryl hydrocarbon receptor nuclear translocator. During hypoxic conditions, HIF-1-alpha heterodimerizes with HIF-1-beta and translocates into the nucleus where the HIF-1 complex binds to the hypoxia-response element (HRE) and activates expression of target genes such as VEGF (vascular endothelial growth factor). The HIF-1 pathway is essential to normal growth and development, and is involved in the pathophysiology of cancer, inflammation, and ischemia. Using a beta-lactamase reporter-gene under control of the hypoxia response element, a cell-based assay [CellSensor(TM) HRE-bla ME-180 from Life Technologies, Carlsbad, CA] was used to measure hypoxia-induced signaling. Tox21 10K library compounds were measured for their ability to induce the reporter gene activity.
# Tox21 Assay Protocol Summary: HRE-bla ME-180 cells were dispensed at 2,000 cells per well in 6 uL of assay medium containing 0.5% dialyzed FBS into black wall/clear-bottom 1536-well plates using a Multidrop Combi (Thermo Scientific, Waltham, MA) dispenser. After the assay plates were incubated at 37C and 5% CO2 for 5 hrs, 23 nL of compounds dissolved in DMSO, positive controls or DMSO only was transferred to each well of the assay plate using a Pintool station (Kalypsys, San Diego, CA). The assay plates were incubated at 37C and 5% CO2 for 17 hrs. One uL of LiveBLAzerTM B/G FRET substrate (CCF4-AM) (Life Technologies) was added to each well using a Flying Reagent Dispenser (Aurora Discovery, San Diego, CA).
# On the % scale 0 is the no-effect control and ±100 the full control effect.
row,SMILES,activation
1,CCCCCCC(O)CO (stereo not given),0.424% (inactive)
2,O=C1CCCc2c(O)cccc21,-0.31% [at 35.5 µM] (inactive)
3,O=CN1CCCCC1,0.0793% (inactive)
4,O=C1CC2(CCCC2)CC(=O)N1CCNCC1COc2ccccc2O1 (stereo not given),0.794% [at 35.5 µM] (inactive)
5,CC(=O)c1c(C)cc(C(C)(C)C)cc1C,0.0871% (inactive)
6,CCOC(=O)CN1CCCC1=O,-0.898% [at 35.5 µM] (inactive)
7,CCCCC(O)/C=C(C)/C=C/C=C/C(=O)N1CCCC1=O (stereo not given),-0.991% [at 35.5 µM] (inactive)
8,C=COCCCCO,0.215% (inactive)
9,CCCCC(CC)CCC(CC(C)C)OS(=O)(=O)O (stereo not given),-0.549% (inactive)
10,CCOC(=O)CC,-1.46% (inactive)
11,Cc1cc(O)c(Cl)cc1C,-0.833% (inactive)
12,CC(=O)SC[C@@H](C)C(=O)N1CCC[C@H]1C(=O)N[C@@H](Cc1ccccc1)C(=O)O,0.516% [at 35.5 µM] (inactive)
13,CC1(C)CC(N)CC(C)(C)N1,-0.673% (inactive)
14,C=CCON/C(CCC)=C1\C(=O)CC(C)(C)C(C(=O)OC)=C1O,0.0842% (inactive)
15,Cc1cc(N)no1,4.44% (inactive)
16,COC(=O)c1ccc(C(=O)O)cc1,-1.73% (inactive)
17,CCCCCCCCCCCCCCCCN(C)C,-0.212% [at 7.01 µM] (inactive)
18,CC(C)OCCO,-1.09% (inactive)
19,O=C(O)COc1ccc2ccccc2c1,-0.0453% (inactive)
20,O=C(CCBr)N1CCN(C(=O)CCBr)CC1,-0.202% [at 35.5 µM] (inactive)

row,SMILES,activation
1,CC(C)=CCC/C(C)=C\C#N,0.0793% (inactive)
2,Cc1ccc(O)c(C(=O)c2ccccc2)c1,-1.5% (inactive)
3,COC(=O)C(c1ccccc1Cl)N1CCc2sccc2C1 (stereo not given),1.4% [at 35.5 µM] (inactive)
4,CC(=O)c1ccc(O)c(C(N)=O)c1,-0.626% [at 35.5 µM] (inactive)
5,CC(=O)Nc1ccc(S(=O)(=O)Nc2cc(C)on2)cc1,-0.732% [at 35.5 µM] (inactive)
6,O=C(O)Cc1ccccc1Oc1ccc(Cl)cc1Cl,0.0876% [at 35.5 µM] (inactive)
7,CC(C)OC(=O)C(C(=O)OC(C)C)=C1SC=CS1,4.78% [at 35.5 µM] (inactive)
8,C=CC(=O)OCC[N+](C)(C)C,-0.739% (inactive)
9,O=S(=O)(O)c1cc(I)c(O)c2ncccc12,-0.861% [at 35.5 µM] (inactive)
10,CC(=O)O[C@@H]1CC2C3CCc4cc(OC(=O)c5ccccc5)ccc4C3CCC2(C)[C@H]1OC(C)=O (stereo not given in full),-0.407% [at 35.5 µM] (inactive)
11,CO/N=C(\C(=O)O)c1csc(NC(=O)CCl)n1,-0.481% [at 35.5 µM] (inactive)
12,Cc1ccc(Br)cc1,1.01% (inactive)
13,Cc1ccc2cccnc2c1,-0.0754% (inactive)
14,CCC(C)c1nccnc1OC (stereo not given),-0.657% (inactive)
15,CCCC(=O)OC,0.0547% (inactive)
16,CCCCCCCCCCCCCCCC(=O)OC,0.217% [at 15.8 µM] (inactive)
17,Nc1nc(Cl)cc(Cl)n1,-0.743% (inactive)
18,O=C(O)P(=O)(O)O,-0.521% [at 35.5 µM] (inactive)
19,CCN(CC)CC(=O)Oc1ccc(NC(C)=O)cc1,-1.86% [at 35.5 µM] (inactive)
20,COC(C)(C)CC(C)=O,-0.97% (inactive)
